Reference: PubChem BioAssay AID624206 (National Center for Advancing Translational Sciences (NCATS), 2012)
Values without a mark were called inactive. Calls follow the shape of the dose curve; as a rule, active = well fitted curve in the direction sought with a large enough effect; inconclusive = small, poorly fitted or top-dose-only effect, or another doubt; inactive = no such curve, though single readings can be large or run the other way.

assay: Quantitative high throughput screen to test cell viability of anti-malarial compounds targeting the delayed death phenotype.; details: HepG2 viability, CellTiter-Glo luminescence, 48 h
Description: NIH Molecular Libraries Probe Production Network [MLPCN] NIH Chemical Genomics Center [NCGC] MLPCN Grant: R21 NS059500 Assay Provider: David Fidock and Eric Ekland, Columbia University The goal of this screen is to measuer the cytoxoxicity (against HepG2 cell line) of a set of anti-malarial compounds that target the delayed death pheonotype, by inhibiting the development of the apicoplast in the malarial parasite Plasmodium falciparum (described below) The biochemical processes that make this organelle essential for erythrocytic stage parasites are not well understood. However, antibiotics, such as azithromycin and tetracycline, which target the apicoplast translational machinery, have a potent antimalarial effect. […] We have developed a cell-based assay that measures parasite growth based on the expression of an integrated copy of a firefly luciferase reporter. To detect small molecules that cause this 'delayed death' phenotype, erythrocytes infected with the luciferase-expressing parasites were incubated with compounds for either one or two generations, corresponding to 48 and 96 hours, respectively. Compounds that inhibit parasite growth in the second generation, but not the first, should be enriched in antimalarials that target the apicoplast. Growth inhibition is detected by a decrease in luciferase activity
Cells were plated at a density of 2000 cells/well/5uL in 1536 well white tissue culture plate with culture medium. Triplicate plates were prepared. Plates were incubated at 37C, 5% CO2 for 5 hours and then 23nL of compounds and positive control were transferred to the assay plates. Tetraoctylammonium bromide was added as a positive control. Plates were then incubated at 37C, 5% CO2 for 48 hours. 5 uL of CellTitler-Glo buffer was added to each well and then incubated for 30 min at room temperature. Luminescence was measured using ViewLux (1 second, slow, 2X).

SMILES | max response [%]
CCCc1c(CC)c(=N)c2ccccc2n1C | 13.6
Clc1ccc(-c2c[n+](Cc3ccc(Cl)cc3Cl)c3n2CCCCC3)cc1 | -16.1
Cc1ccc(CN2CCC(n3nccc3NC(=O)c3ccccc3C)CC2)o1 | 13.2
